# This is a sample that favours compounds with a hit; in the whole collection about 21% have one here.
# NS1 function inh: influenza NS1 inhibition; Potency, µM (highest dose often 46.1 µM); 270,000 compounds, 0.4% hits; calls by dose curve; note: actives are rising curves; nearly all actives have a fitted effect of over 50% in size
#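 OD600 was taken as the measure of yeast growth restored by compound in an NS1-expressing S. cerevisiae strain. Cells had been washed out of glucose medium and diluted 1:100 into galactose -URA medium, pH 6.0.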
# Shiga toxin inh: inhibitors of Shiga toxin in Vero cells; Vero cells, Shiga toxin protein synthesis inhibition reporter; inhibition, % at 38.7 µM; 290,000 compounds, 9.2% hits; in the data active = inhibition mostly above about 28%, no sharp cut-off; inactive = mostly below about 43%
# Pf growth 96h: inhibits malaria parasite growth, 96 h | 320,000 compounds, 6.9% hits | Potency, µM (highest dose often 28.7 µM), usual class: inhibitors | P. falciparum luciferase reporter growth, 96 h
#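 Two-generation exposure (96 h) targets delayed-death phenotype. Reporter parasites carrying integrated firefly luciferase, in red cells at 2% hematocrit and 0.05% parasitemia final, kept at 37 C, 5% CO2; luminescence loss indicates inhibition.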
# Pf growth 48h: P. falciparum growth inhibition at 48 hours (one generation). Potency, µM (top dose mostly 28.7 µM), usual class: inhibitors. P. falciparum luciferase growth in erythrocytes, 48 h. 310,000 compounds, 5.9% hits
#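 Read-out is firefly luciferase luminescence from an integrated reporter in P. falciparum, so falling signal marks reduced parasite growth. Infected erythrocytes were at 2% hematocrit and 0.1% parasitemia (final) in Albumax-supplemented RPMI 1640.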
# Cycloheximide cs: counter-screen hit for Shiga toxin inhibitors, cycloheximide; 300,000 compounds, 12% hits; cell reporter, cycloheximide protein synthesis inhibition counterscreen; max response, %; in the data active = max response mostly above about 13%, no sharp cut-off; inactive = mostly below about 14%; note: read at 38.3 µM for the half of the compounds with a filed dose
# Numbers stand for hits; - = inactive; ? = inconclusive; . = no result given; [ ] = dose if it differs, or a comment. Unless noted, calls come from the whole dose curve; as a rule, active = well fitted inhibition curve with a large enough effect; inconclusive = small, poorly fitted or top-dose-only effect, or another doubt; inactive = no such curve, though single readings can be large or run the other way.
SMILES,NS1 function inh,Shiga toxin inh,Pf growth 96h,Pf growth 48h,Cycloheximide cs
CCCc1cc(NCc2ccccn2)n2c(nc3ccccc32)c1C#N,.,-,-,1.85µM,-
O=C(NNC(=S)Nc1ccccc1)c1ccco1,-,-,-,-,-
CCOC(=O)c1ccccc1NC(=O)N1CCn2c(C)ccc2C1CC (centres undefined),-,-,.,-,-
Cc1cc(C)c2c(N)c(C(=O)NNC(=O)c3ccccc3)sc2n1,-,93.3,?,-,45.1
O=C(NCC(c1ccc(F)cc1)N1CCOCC1)c1cc(F)c(F)c(F)c1F (centres undefined),-,-,-,-,-
COc1ccccc1-c1noc(-c2ccco2)n1,-,80,.,-,51
Cc1nnc(NC(=O)c2cccc(S(=O)(=O)N3CCc4ccccc43)c2)s1,-,-,.,-,-
Cc1onc(-c2c(Cl)cccc2Cl)c1C(=O)N1CCc2ccccc21,-,-,-,8.28µM,-
COc1ccc(-c2nc3c4c(ncn3n2)-c2ccccc2CC42CCCC2)cc1,-,-,-,-,-
Cc1ccccc1S(=O)(=O)Cc1ccc(C(=O)NCCCN2CCC(C)CC2)o1,-,-,-,-,-
COc1ccc(NC(=O)COC(=O)CCc2cc(OC)c(OC)c(OC)c2)c([N+](=O)[O-])c1,-,-,-,-,-
Cc1ccc(Cn2cccc(NC(=O)c3ccco3)c2=O)cc1,-,91.9,-[5.75 µM],-,36.9
COc1cccc(NC(=O)CN(C)C(=O)C2=COCCO2)c1,.,.,-,?,.
Cc1ccccc1NC(=O)c1sc2nc3c(c(-c4ccco4)c2c1N)CCCC3,-,-,.,?,-
Cc1cnc(C(=O)N2CCc3c([nH]c4ccccc34)C2c2ccc(F)cc2)cn1 (centres undefined),-,-,?,5.22µM,-
Cc1ccc(N(CC(=O)NCc2ccco2)S(=O)(=O)c2ccccc2)cc1,-,-,-,13µM,27
O=C(O)Cc1csc(-c2cccc(F)c2)n1,.,-,-,-,-
Nc1nc(NC(=O)c2ccccc2)nn1-c1ccccc1,-,35.7,-,-,12.7
Cc1ccc(S(=O)(=O)N2CCC(C(=O)Nc3ccc(S(=O)(=O)N4CCCC4)cc3)CC2)cc1C,.,.,?,11.7µM,.
O=C(NCC(c1ccc(F)cc1)N1CCOCC1)c1ccc(C(=O)c2ccccc2)cc1 (centres undefined),-,-,?,-,-
CCOC(=O)N1CCC(NC(=O)C2CCN(S(=O)(=O)c3ccc4c(c3)oc(=O)n4C)CC2)CC1,.,-,-,?,-
COc1ccc(S(=O)(=O)N=Nc2c(O)[nH]c3ccccc23)cc1,.,-,-,-,-
O=C(NC1CCN(S(=O)(=O)c2ccccc2)CC1)c1cccc(F)c1,-,-,?,-,-
CC(OC(=O)CCN1C(=O)C2CC=CCC2C1=O)C(=O)Nc1cccc(C#N)c1 (centres undefined),.,.,-,-,.
Nc1c(C(=O)Nc2ccc(Cl)c(C(=O)O)c2)sc2nc3c(cc12)CCCC3,-,-,-,-,-
SMILES,NS1 function inh,Shiga toxin inh,Pf growth 96h,Pf growth 48h,Cycloheximide cs
O=C(/C=C/Nc1ccc(F)c(Cl)c1)c1ccco1,-,141.6,.,-,68.2
Nc1ccc2c(c1)C(=O)C(=O)c1ccccc1-2,-,-,?,.,-
CSc1nc2ccc(Nc3nc(N4CCOCC4)nc(N4CCOCC4)n3)cc2s1,-,-,.,9.28µM,-
CCOc1ccc2nc(SCC(=O)NC(=O)NCc3ccco3)sc2c1,-,-,-,-,-
COc1cc2c(cc1NC(=O)CN1CCN(S(=O)(=O)c3ccc(C)cc3)CC1)oc1ccccc12,-,-,-,-,-
CC1(C)CC(=O)c2cc(NC(=O)c3ccccc3)c(=O)oc2C1,-,54.8,-,-,27.0
CC(C)Oc1ccc(CN=C(N)N=C(N)N)cc1Cl,-,-,?,12µM,-
Cc1cc(C(=O)N2CCc3c([nH]c4ccccc34)C2c2c(F)cccc2Cl)no1 (centres undefined),-,-,-,5.86µM,-
CS(=O)(=O)NN1C(=O)c2ccccc2NC1c1ccccc1 (centres undefined),.,33.6,?,-,24.9
CCCCCSc1nc(N2CCOCC2)c2c(c1C#N)CC(C)(C)OC2,-,-,?,9.28µM,-
O=S(=O)(c1cccc(Br)c1)N1CCN(c2ccnc3cc(Cl)ccc23)CC1,-,-,1.9µM,3.7µM,-
N#Cc1ccc(-c2cn3c(n2)SCC3)cc1,-,63.8,-,-,36.1
CCCCSc1nc(C)cc(C)c1S(=O)(=O)c1ccccc1C,-,-,10.4µM,?,-
CC(C)COc1ccc(CN=C(N)N=C(N)N)cc1Cl,-,-,?,2.9µM,-
NC(=O)c1cccnc1Nc1ccccc1Cl,-,56.3,-,-,29.7
CCn1c(NC(C)=O)c(-c2ccccc2Cl)c(=O)c2ccccc21,-,-,-,-,-
COc1ccccc1-c1nc(COc2ccc(Cl)cc2Cl)no1,-,91.1,-,-,51.7
Cn1c(=O)oc2cc(S(=O)(=O)Nc3cccc(F)c3)ccc21,-,-,-,-,-
O=C(O)c1cccnc1SCC(=O)N1CCCCCC1,-,-,?,-,-
COc1ccccc1N1CCN(C(=O)c2c(-c3c(F)cccc3Cl)noc2C)CC1,-,-,11.7µM,?,-
COc1ccccc1/C=N/Nc1cc(C)nc2ccc(C)cc12,-,.,?,-,26.1
Cc1cc(C(=O)COc2ncnc3sccc23)c(C)n1C1CC1,-,92,.,-,49
COc1cc2c(cc1NC(=O)C(C)OC(=O)c1ccc(S(=O)(=O)Nc3ccccc3Cl)cc1)oc1ccccc12 (centres undefined),-,31,5.2µM,?,24
O=C(O)c1ccccc1-c1ccc(C(F)(F)F)cc1,.,.,-,-,.
COc1cccc(C(C)N(C)Cc2nc(-c3ccoc3)oc2C)c1 (centres undefined),-,-,-,-,-
SMILES,NS1 function inh,Shiga toxin inh,Pf growth 96h,Pf growth 48h,Cycloheximide cs
Cc1nnc(N/N=C/c2ccccc2C(F)(F)F)n1N,-,-,-,-,-
CCC(=O)Oc1oc(-c2ccccc2)nc1C=Nc1ccc(C)cc1,-,-,-,-,-
CCCNC(=O)C(NS(=O)(=O)c1ccc2c(c1)c(=O)n(C)c(=O)n2C)c1ccccc1 (centres undefined),-,-,?,.,15.4
CCN(c1ccccc1)S(=O)(=O)c1ccc(F)c(C(=O)O)c1,-,-,-,-,-
Cc1ccc(-n2nnc(-c3nccn3C)n2)cc1,-,-,-,-,10.8
COC(=O)c1ccccc1NC(=O)CSc1nc(Nc2ccccc2)nc(N2CCOCC2)n1,?,-,-,9.28µM,-
CS(=O)(=O)N(Cc1ccco1)CC(O)Cn1cc(C=O)c2ccccc21 (centres undefined),-,-,?,.,-
CC(=O)Nc1nc(-c2cccs2)cs1,-,-,-,-,23
O=C(Nc1ccc2oc(-c3cccc(F)c3)nc2c1)c1ccccc1F,-,-,.,-,-
O=C(CN(Cc1ccc(Br)cc1)S(=O)(=O)c1ccccc1)NCc1ccccn1,-,-,-,-,-
COc1ccc2nc(C)cc(N/N=C/c3ccccc3)c2c1,.,.,0.147µM,0.147µM,.
Cc1ccc(NS(=O)(=O)c2c(C)ccc3nsnc23)c([N+](=O)[O-])c1,-,.,-,-,-
Cc1cccc(NC(=O)c2c(O)c3ccccc3[nH]c2=O)c1,-,38.1,-,-,32.8
CC1=CC(=O)c2c(O)ccc(O)c2C1=O,-,-,?,?,-

# Bioassay records from PubChem BioAssay.
